Several values for one entry are separate records, joined by “and”; a condition that tells them apart may be missing. Equal entries are not always repeated. Unmarked numbers belong to inactive results. Inconclusive results are not listed. Entries that show only a call come without a potency. Activity calls are given as the source filed them. Unless noted, calls follow the shape of the dose curve; as a rule, active = well fitted curve in the direction sought with a large enough effect in the repeat runs; inconclusive = weak or mixed curves; inactive = no such curve, though single readings can be large; an effect the other way counts as inactive or inconclusive.
Key:
[1] = biological target: Thyrotropin receptor (Homo sapiens) (UniProt P16473); test: qHTS assay to identify small molecule antagonists of the thyroid stimulating hormone receptor (TSHR) signaling pathway (AID 1259385; calls by dose curve; also: nearly all actives have a fitted effect of over 20% in size)
Thyrotropin receptor (Homo sapiens), sequence (P16473 whole entry, looked up): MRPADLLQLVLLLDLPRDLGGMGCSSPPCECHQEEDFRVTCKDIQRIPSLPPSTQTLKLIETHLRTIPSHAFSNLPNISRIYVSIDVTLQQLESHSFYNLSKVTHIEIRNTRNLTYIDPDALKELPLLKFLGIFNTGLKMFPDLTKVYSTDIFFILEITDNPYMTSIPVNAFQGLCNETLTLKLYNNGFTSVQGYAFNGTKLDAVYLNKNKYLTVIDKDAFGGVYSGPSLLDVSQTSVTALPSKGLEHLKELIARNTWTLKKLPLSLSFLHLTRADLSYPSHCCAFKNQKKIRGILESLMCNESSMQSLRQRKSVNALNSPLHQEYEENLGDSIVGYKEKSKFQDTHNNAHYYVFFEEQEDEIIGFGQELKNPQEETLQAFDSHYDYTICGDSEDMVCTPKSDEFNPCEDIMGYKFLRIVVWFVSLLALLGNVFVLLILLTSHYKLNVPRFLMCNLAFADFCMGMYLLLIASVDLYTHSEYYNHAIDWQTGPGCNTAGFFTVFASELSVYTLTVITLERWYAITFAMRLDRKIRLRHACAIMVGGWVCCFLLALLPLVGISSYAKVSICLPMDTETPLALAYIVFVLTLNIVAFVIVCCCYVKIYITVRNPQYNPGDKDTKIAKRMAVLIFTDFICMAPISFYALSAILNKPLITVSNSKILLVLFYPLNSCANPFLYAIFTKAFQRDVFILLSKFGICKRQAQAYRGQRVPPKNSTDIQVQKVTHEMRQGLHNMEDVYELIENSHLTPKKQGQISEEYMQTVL
Summary of the method: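 TSHR-HEK293 cells (800/well) plated 18 h, then compounds with Ro20-1724 and TSH at 1.5 ng/mL final, 30 min at room temperature. cAMP quantified by HTRF (cAMP-d2/anti-cAMP-cryptate, 1 h); 15 concentrations in triplicate.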

[2] = qHTS assay to identify small molecule agonists of the estrogen receptor alpha (ER-alpha) signaling pathway in the presence of an antagonist - cell viability counter screen (AID 1259386);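 also: cells exposed to compounds for 22 h at 37 °C before the viability read; nearly all actives have a fitted effect of over 30% in size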; also: potency is read from the fitted curve at half-maximal effect
Summary of the method: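 Fluorescent CellTiter-Fluor viability signal from VM7Luc4E2 cells, with the reagent added during the final hour of a 22hr compound exposure at 37C in the presence of 10.0nM ICI-182,780.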

[3] = biological target: Progesterone receptor (Homo sapiens) (UniProt P06401); test: qHTS assay to identify small molecule agonists of the progesterone receptor (PR) signaling pathway (AID 1346784; calls by dose curve; also: nearly all actives have a fitted effect of over 30% in size)
Progesterone receptor (Homo sapiens), sequence (P06401 whole entry, looked up): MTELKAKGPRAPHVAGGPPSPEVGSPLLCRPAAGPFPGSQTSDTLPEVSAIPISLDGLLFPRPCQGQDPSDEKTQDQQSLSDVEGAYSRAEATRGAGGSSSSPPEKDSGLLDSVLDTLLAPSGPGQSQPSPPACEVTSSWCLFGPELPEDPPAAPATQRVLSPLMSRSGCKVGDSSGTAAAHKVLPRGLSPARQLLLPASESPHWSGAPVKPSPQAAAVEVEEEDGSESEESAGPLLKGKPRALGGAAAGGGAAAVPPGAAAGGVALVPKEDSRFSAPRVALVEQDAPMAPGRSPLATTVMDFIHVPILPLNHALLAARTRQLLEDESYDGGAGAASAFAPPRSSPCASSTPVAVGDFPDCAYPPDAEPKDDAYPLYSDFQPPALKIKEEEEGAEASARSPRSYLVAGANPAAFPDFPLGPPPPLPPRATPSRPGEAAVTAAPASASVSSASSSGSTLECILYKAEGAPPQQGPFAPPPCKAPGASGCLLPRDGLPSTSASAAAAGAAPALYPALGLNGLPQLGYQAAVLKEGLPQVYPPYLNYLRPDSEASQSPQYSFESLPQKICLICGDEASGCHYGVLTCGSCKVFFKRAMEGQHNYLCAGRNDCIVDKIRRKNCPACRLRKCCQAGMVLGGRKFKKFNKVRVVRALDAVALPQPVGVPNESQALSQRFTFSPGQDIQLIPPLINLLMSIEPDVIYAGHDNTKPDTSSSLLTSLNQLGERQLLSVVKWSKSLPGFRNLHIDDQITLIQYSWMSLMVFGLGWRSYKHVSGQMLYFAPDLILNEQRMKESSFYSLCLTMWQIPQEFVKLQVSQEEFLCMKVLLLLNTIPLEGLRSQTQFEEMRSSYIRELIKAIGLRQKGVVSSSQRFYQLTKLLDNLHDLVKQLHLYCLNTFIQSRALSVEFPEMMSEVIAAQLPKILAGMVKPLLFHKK
Summary of the method: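 Beta-lactamase reporter read-out: after 16 hr compound treatment at 37C and a further 2 hr at room temperature with LiveBLAzer B/G FRET substrate, fluorescence was measured in PR-UAS-bla HEK 293T cells grown in 2% charcoal-stripped serum.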

[4] = qHTS assay to identify small molecule antagonists of the progesterone receptor (PR) signaling pathway - cell viability counter screen (AID 1346798); also: nearly all actives have a fitted effect of over 50% in size; also: potency is read from the fitted curve at half-maximal effect
Summary of the method: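 HEK293T PR-UAS-bla, 2% charcoal-stripped FBS; 4 hr pre-plate; cpd + R5020, 16 h 37C; LiveBLAzer read first; then CellTiter-Glo 30 min RT, luminescence.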

[5] = qHTS assay to identify small molecule agonists of the progesterone receptor (PR) signaling pathway - cell viability counter screen (AID 1346799; calls by dose curve; also: nearly all actives have a fitted effect of over 45% in size; also: potency is read from the fitted curve at half-maximal effect)
Summary of the method: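 Luminescence from CellTiter-Glo, added after the beta-lactamase FRET read in the same wells, gave cytotoxicity in PR-UAS-bla HEK293T cells treated with compounds for 16 hr at 37C.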

[6] = qHTS assay to identify small molecule antagonists of the TGF-beta/Smad signaling pathway - cell viability counter screen (AID 1346824); also: nearly all actives have a fitted effect of over 50% in size
Summary of the method: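 SBE-bla HEK 293T cells, incubated overnight, then compound plus 0.25 ng/mL TGF-beta1 (stock added) for 5 hr at 37 C. Viability was read in the same wells by CellTiter-Glo luminescence after 30 min at room temperature.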

[7] = qHTS assay to identify small molecule agonists of the TGF-beta/Smad signaling pathway (AID 1346859; active = well fitted activation curve with a large enough effect in the signal ratio in the repeat runs, not every such curve was filed as active; the % refers to the signal ratio; also: series mostly up to about 77 µM)
Summary of the method: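 SBE-bla HEK 293T, 4,000 cells/well, plated o/n; cpd in DMSO, 5 hr, 37 C/5% CO2; B/G FRET substrate 2 hr RT; ex 405, em 460/530 nm.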

[8] = biological target: Thyrotropin-releasing hormone receptor (Homo sapiens) (UniProt P34981); test: qHTS assay to identify small molecule agonists of the thyrotropin-releasing hormone receptor (TRHR) signaling pathway (AID 1346891; calls by dose curve; also: series mostly up to about 58 µM)
Thyrotropin-releasing hormone receptor (Homo sapiens), sequence (P34981 whole entry, looked up): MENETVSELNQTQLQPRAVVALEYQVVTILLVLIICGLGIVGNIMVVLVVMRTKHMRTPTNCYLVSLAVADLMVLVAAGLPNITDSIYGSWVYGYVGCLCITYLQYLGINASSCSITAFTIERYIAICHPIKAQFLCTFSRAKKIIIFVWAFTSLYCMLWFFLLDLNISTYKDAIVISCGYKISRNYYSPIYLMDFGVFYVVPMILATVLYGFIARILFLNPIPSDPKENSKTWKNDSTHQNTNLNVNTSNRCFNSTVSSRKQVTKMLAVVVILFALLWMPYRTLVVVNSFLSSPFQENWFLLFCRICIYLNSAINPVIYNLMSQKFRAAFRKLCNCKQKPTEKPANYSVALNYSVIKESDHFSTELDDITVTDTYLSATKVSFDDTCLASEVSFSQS
Summary of the method: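 Intracellular calcium rise, read as fluorescence every second for 3 min, served as the agonist signal in dye-loaded HEK293 cells expressing TRHR; each compound ran at 15 concentrations in triplicate.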

[9] = Human pregnane X receptor (PXR) small molecule agonists, qHTS cell viability counter screen (AID 1346977); also: nearly all actives have a fitted effect of over 50% in size; also: potency is read from the fitted curve at half-maximal effect
Summary of the method: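 PXR-Luc HepG2, 2,000 cells/well, 5% charcoal-stripped FBS; 5hr settle; cpd 24hr, 37C/5% CO2; CellTiter-Fluor at 23hr, read 1hr later (fluorescence).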

[10] = Caspase-3/7 induction in HepG2 cells by small molecules, qHTS assay (AID 1346978); also: nearly all actives have a fitted effect of over 15% in size
Summary of the method: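 Wild-type HepG2 cells, 2,000/well, settled 5 hr at 37 C and 5% CO2, then compound-treated for 17 hr; caspase-3/7 activity read by luminescent Caspase-Glo 3/7 after 30 min at room temperature.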

[11] = Caspase-3/7 induction in CHO-K1 cells by small molecules, qHTS cell viability counter screen (AID 1346979); also: nearly all actives have a fitted effect of over 35% in size; also: potency is read from the fitted curve at half-maximal effect
Summary of the method: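 Cells (CHO-K1, wild type) are plated at 1,500 per well and incubated 5hr. Test compounds in DMSO are then pinned in, followed by 16hr at 37C and 5% CO2. Viability is read by CellTiter-Fluor fluorescence after 1hr.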

[12] = Caspase-3/7 induction in CHO-K1 cells by small molecules, qHTS assay (AID 1346980); also: nearly all actives have a fitted effect of over 15% in size; also: potency is read from the fitted curve at half-maximal effect
Summary of the method: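 Wild-type CHO-K1 cells exposed to compounds for 17hr at 37 C, 5% CO2. Caspase-3/7 activity then measured by Caspase-Glo 3/7 luminescence after 30min at room temperature.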

[13] = Caspase-3/7 induction in HepG2 cells by small molecules, qHTS cell viability counter screen (AID 1346981); also: nearly all actives have a fitted effect of over 30% in size; also: potency is read from the fitted curve at half-maximal effect
Summary of the method: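 Counter screen for cytotoxicity: HepG2 exposed 16 hr to compounds, then CellTiter-Fluor viability signal (fluorescence, 1 hr reagent incubation).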

[14] = biological target: Nuclear receptor subfamily 1 group I member 2 (Homo sapiens) (UniProt O75469); test: Human pregnane X receptor (PXR) small molecule agonists, qHTS assay (AID 1346982); also: nearly all actives have a fitted effect of over 35% in size; also: potency is read from the fitted curve at half-maximal effect
Nuclear receptor subfamily 1 group I member 2 (Homo sapiens), sequence (O75469 whole entry, looked up): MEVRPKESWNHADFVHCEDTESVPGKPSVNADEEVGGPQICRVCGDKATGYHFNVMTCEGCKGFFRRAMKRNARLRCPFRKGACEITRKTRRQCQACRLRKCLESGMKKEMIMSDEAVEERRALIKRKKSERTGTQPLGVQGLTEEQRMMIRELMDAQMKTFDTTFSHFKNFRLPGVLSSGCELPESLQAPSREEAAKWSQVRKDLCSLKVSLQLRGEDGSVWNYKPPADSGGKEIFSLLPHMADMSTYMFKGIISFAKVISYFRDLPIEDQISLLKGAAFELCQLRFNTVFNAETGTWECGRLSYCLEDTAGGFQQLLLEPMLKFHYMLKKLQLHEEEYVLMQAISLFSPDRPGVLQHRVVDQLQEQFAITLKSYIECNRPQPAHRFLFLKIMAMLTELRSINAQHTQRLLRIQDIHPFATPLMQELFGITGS
Summary of the method: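 Luminescence (ONE-Glo, 30 min RT) after 24 hr compound exposure of PXR-Luc HepG2 cells; cells rested 5 hr post-plating in 5% charcoal-stripped FBS medium.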

[15] = biological target: Progesterone receptor (Homo sapiens) (UniProt P06401); test: qHTS assay to identify small molecule antagonists of the progesterone receptor (PR) signaling pathway (AID 1346795; active = well fitted inhibition curve with a large enough effect in the signal ratio in the repeat runs, not every such curve was filed as active; the % refers to the signal ratio; also: potency is read from the fitted curve at half-maximal effect)
Summary of the method: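 Read-out is fluorescence from the LiveBLAzer B/G FRET substrate, cleaved by a UAS-controlled beta-lactamase in PR-UAS-bla HEK293T cells after 16 hr exposure to compound plus 1 nM promegestone (final), followed by 2 hr at room temperature.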

[16] = biological target: Thyrotropin-releasing hormone receptor (Homo sapiens) (UniProt P34981); test: qHTS assay to identify small molecule antagonists of the thyrotropin-releasing hormone receptor (TRHR) signaling pathway (AID 1346877; active = well fitted inhibition curve with a large enough effect in the repeat runs, not every such curve was filed as active; also: series mostly up to about 51 µM)
Summary of the method: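 In this cell-based calcium flux format, HEK293 cells expressing TRHR received test compound for 5 min before the agonist TRH (1 nM final). Dye loading lasted 2 h at 37 °C.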

[17] = qHTS assay to identify small molecule agonists of the TGF-beta/Smad signaling pathway - cell viability counter screen (AID 1346829); also: top concentration of the series differs between compounds; nearly all actives have a fitted effect of over 45% in size
Summary of the method: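 Tox21 qHTS format: SBE-bla HEK 293T cells treated with DMSO-dissolved compounds for 5 hr; CellTiter-Glo luminescence after 30 min at room temperature.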

[18] = biological target: Nuclear receptor subfamily 1 group I member 2 (Rattus norvegicus) (UniProt Q9R1A7); test: Rat pregnane X receptor (rPXR) activation by small molecules, qHTS assay (AID 1346983); details: rPXR luciferase reporter cells, One-Glo luminescence, 24 h; max activation: hits give high values; also: nearly all actives have a fitted effect of over 20% in size
Nuclear receptor subfamily 1 group I member 2 (Rattus norvegicus), sequence (Q9R1A7 whole entry, looked up): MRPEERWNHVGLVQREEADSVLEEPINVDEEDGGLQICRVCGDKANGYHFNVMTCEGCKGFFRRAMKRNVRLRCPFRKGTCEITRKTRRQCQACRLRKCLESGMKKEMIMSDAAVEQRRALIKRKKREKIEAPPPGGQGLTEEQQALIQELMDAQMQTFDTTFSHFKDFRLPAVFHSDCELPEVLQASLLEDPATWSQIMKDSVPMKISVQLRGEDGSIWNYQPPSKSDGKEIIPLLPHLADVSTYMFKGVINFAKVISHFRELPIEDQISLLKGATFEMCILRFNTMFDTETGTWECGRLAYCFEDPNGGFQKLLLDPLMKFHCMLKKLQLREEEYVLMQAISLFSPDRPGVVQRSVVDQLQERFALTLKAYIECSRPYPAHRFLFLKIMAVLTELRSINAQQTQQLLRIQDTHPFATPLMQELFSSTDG
Summary of the method: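 Cell-based rPXR activation assay: rPXR cells, 2,000 per well, rested 5hr at 37 C, then exposed to compounds in DMSO for 24 hr at 37 C. Luciferase activity read by One-Glo luminescence after 30 min at room temperature.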

[19] = biological target: Nuclear receptor subfamily 1 group I member 2 (Homo sapiens) (UniProt O75469); test: CYP3A4 induction through human pregnane X receptor (PXR) by small molecules, qHTS assay (AID 1346984); also: nearly all actives have a fitted effect of over 40% in size
Summary of the method: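 DPX-2 reporter cells; 24h cpd, 37C; Luciferin-IPA 3uM final x3h; One-Glo 30 min RT; lumi read.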

[20] = biological target: Nuclear receptor subfamily 1 group I member 2 (Homo sapiens) (UniProt O75469); test: Human pregnane X receptor (PXR) activation by small molecules, qHTS assay (AID 1346985); also: nearly all actives have a fitted effect of over 40% in size
Summary of the method: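 DPX-2 cells (HepG2 co-transfected with a PXR response element and a CYP3A4-promoter luciferase construct) were seeded at 2,000 per well, rested 5 hr at 37C, then exposed to DMSO-dissolved compounds for 24 hr. Activation was read as luciferase luminescence.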

SMILES	Potency [1]	Potency [2]	Potency [3]	Potency [4]	Potency [5]	outcome [6]	outcome [7]	outcome [8]	Potency [9]	Potency [10]	Potency [11]	Potency [12]	Potency [13]	Potency [14]	Potency [15]	outcome [16]	outcome [17]	max activation [18]	Potency [19]	Potency [20]
O=C(N[C@@H](Cc1ccccc1)[C@@H](O)C(=O)N1C[C@@H](O)[C@@H](O)C1)c1cc2cc(Cl)ccc2[nH]1	inactive	inactive	inactive	inactive	inactive	inactive	inactive	inactive	inactive	inactive	inactive	inactive	inactive	inactive						
CC(C)Oc1ccccc1O	inactive	inactive	inactive				inactive	inactive	inactive	inactive	inactive	inactive	inactive	inactive	inactive	inactive				
CC(C)C[C@H](NC(=O)[C@H](Cc1ccccc1)NC(=O)c1cnccn1)B(O)O	inactive	0.841 µM (active)	inactive	inactive	inactive	inactive		inactive	0.0422 µM (active)		0.0168 µM (active)	0.0067 µM (active)	0.0841 µM (active)	0.0084 µM (active)		inactive	inactive	-18.4% and -17.1%	inactive	inactive
CC(C)CCCCCCCOC(=O)c1ccc(C(=O)OCCCCCCCC(C)C)c(C(=O)OCCCCCCCC(C)C)c1	inactive	inactive	inactive		42.6 µM (active)	inactive	inactive			inactive		inactive	inactive	19 µM (active)			inactive			
OCC(O)c1ccccc1 (configuration not stated)	inactive	inactive	inactive	19.3 µM (active)			inactive	inactive		inactive	inactive	inactive	inactive	inactive		inactive	inactive			
CC(=O)S[C@H](C(=O)N[C@H]1Cc2ccccc2[C@H]2CCC[C@@H](C(=O)O)N2C1=O)C(C)C	inactive	inactive	inactive	inactive	inactive	inactive	inactive	inactive	inactive	inactive	inactive	inactive	inactive	inactive		inactive				
Nc1ccc(C(=O)Oc2ccccc2)c(O)c1	inactive	inactive		inactive	inactive	inactive	inactive	inactive		inactive	inactive	inactive	inactive	inactive	23.7 µM (active)	inactive	inactive	0.405%	inactive	inactive
CC(C)(C)c1cc(C=O)cc(C(C)(C)C)c1O	inactive	inactive			inactive			inactive	inactive	inactive		inactive	inactive	inactive	inactive	inactive	inactive			
Cc1c(Nc2ncccc2C(=O)O)cccc1C(F)(F)F	inactive	inactive				inactive	inactive	inactive	inactive	inactive		inactive	inactive		inactive	inactive	inactive	-1.47%	inactive	inactive
Cc1nc(C)c(C)nc1C	inactive	inactive	inactive		30.6 µM (active)	inactive	inactive	inactive	inactive	inactive		inactive	inactive	inactive		inactive				
O=C(OCCN1CCOCC1)c1cccnc1Nc1cccc(C(F)(F)F)c1	inactive	inactive	inactive	inactive	inactive	inactive	inactive	inactive	inactive				inactive	26.6 µM (active)		inactive	inactive			
CC(C)CC(C)(C)C	inactive	inactive	inactive	inactive	31.8 µM (active)	inactive	inactive	inactive	inactive	inactive	inactive	inactive	inactive	inactive		inactive	inactive			
C[C@H]1C[C@H]2[C@@H]3CCC4=CC(=O)C=C[C@]4(C)[C@@]3(F)[C@@H](O)C[C@]2(C)[C@@]1(O)C(=O)COP(=O)(O)O	inactive	inactive	inactive	inactive	inactive	inactive		inactive	inactive	inactive		inactive	inactive			inactive	inactive			
C[C@H](N)C(=O)N[C@@H](C)C(=O)NC1[C@H]2CN(c3nc4c(cc3F)c(=O)c(C(=O)O)cn4-c3ccc(F)cc3F)C[C@@H]12 (some centres not stated)	inactive	inactive	inactive	inactive		inactive		inactive		inactive	7.5 µM (active)	inactive		21.1 µM (active)						
O=[N+]([O-])c1ccccc1CCO	inactive	inactive		inactive	inactive	inactive	inactive	inactive	inactive	inactive	inactive	inactive	inactive	inactive	inactive	inactive	inactive			
Oc1ccc(Oc2ccccc2)cc1	inactive	inactive				inactive	inactive		inactive	inactive			inactive	46.1 µM (active)	20.6 µM (active)		inactive			
CC1(C)CC(O)CC(C)(C)N1[O]	inactive	inactive		inactive	inactive		inactive	inactive	inactive	inactive	inactive		inactive	inactive	inactive	inactive	inactive			
CC1(COc2ccc(CC3SC(=O)NC3=O)cc2)CCCCC1 (configuration not stated)	inactive	inactive	inactive			inactive	inactive	inactive		inactive		inactive	inactive			inactive	inactive	5.72%		
O=C(O)c1ccc(O)c(O)c1	inactive	inactive		inactive	inactive		inactive	inactive	inactive	inactive	inactive	inactive	inactive	inactive	inactive		inactive			
Cc1cc(C)n(CO)n1	inactive	inactive	inactive		inactive	inactive	inactive	inactive	inactive	inactive	inactive	inactive	inactive	inactive		inactive				
COc1ccc(CN(CCN(C)C)c2ncccn2)cc1		inactive	inactive	inactive	inactive	inactive	inactive	inactive	inactive	inactive	inactive	inactive	inactive	inactive	inactive	inactive	inactive	-0.0529%	inactive	inactive
CC/C=C\CCO		inactive	inactive	inactive	inactive	inactive	inactive	inactive	inactive	inactive	inactive	inactive	inactive	inactive	inactive		inactive			
CC(CCl)OC(C)CCl (configuration not stated)		inactive	inactive	inactive	inactive	inactive	inactive	inactive	inactive	inactive	inactive		inactive	inactive	inactive	inactive	inactive			
